The values below come from PubChem BioAssay (NCI).

Structures are written as SMILES. About 83,000 compounds went through this panel and 20% of them were active in at least one assay; those are over-represented in the sample as a whole.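 Compound tested at a single concentration for 48 hours in 96-well plates; a percent growth value below 10 was scored as active.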 The source made the active and inactive calls.

The test relates to MDA-MB-468 breast. The test is described as follows: NCI-60 one-dose screen, 48 h (100 = growth as untreated, 0 = no growth, -100 = all killed). Conditions: 10 µM unless noted.
Turning to `Cc1ccc(S(=O)(=O)NCC[C@@H]2C[C@H]2c2cc3ccccc3s2)cc1`, the growth is 83.7% (inactive). For `Cc1ccc2c(n1)C(=O)C(Cl)=C(Nc1ccccc1C(=O)OC(C)(C)C)C2=O` the value was -76.5% (active); for `CCCCCc1ccc(S(=O)(=O)Nc2cccc(-c3csc(NC(=O)CN4CCN(CCO)CC4)n3)c2)cc1`, 84.8% (inactive). The figure for `O=C(/C=C\c1ccco1)/C=C/c1ccco1` is 102% (inactive); for `COc1ccc(C2CC(c3ccc4ccccc4c3)=NN2c2nc(O)c(C3=c4cc(OC)ccc4=NC3=O)s2)cc1` (stereo not given) it is -46.5% (active); for `Cn1c(=O)c2[nH]c(SC/C(=N/O)c3ccc(Br)cc3)nc2n(C)c1=O` it is 47.1% (inactive). As to `COc1ccc2[nH]c(C(=O)N3CCN(C(=O)OCc4ccc5c(Cl)cc(Cl)c(O)c5n4)CC3)cc2c1`, the growth is -76.5% (active). For `COc1cc2c(cc1OC)C(Sc1ccc(SC)cc1)c1c(nc(N)c(C#N)c1N)O2` (stereo not given), the growth was -47.1% (active).

As for `COc1ccccc1/C=C/C(=O)/C=C/c1ccccc1O`, the growth is -56.1% (active).

Consider `CC(=O)/C(=C/c1ccccc1)C(=O)CC(C)C`, for which the growth was 93.7% (inactive). For `O=C(N=c1n(-c2ccccc2)nc2n1CCN2C1=NCCN1C(=O)c1ccc(Cl)cc1)c1ccc(Cl)cc1` the value was 73.6% (inactive). On to `CCOC(=O)C1=C(C)NC(C)=C(C(=O)OCC)C1c1cc(Br)c(O)c(OC)c1`, for which the growth is 20.4% (inactive).

In the case of `NC(=O)SCC(=O)Nc1ccc(S(N)(=O)=O)cc1`, the growth was 91.4% (inactive).

For the compound `C=CCS(C)(=O)=O`, the growth is 95.9% (inactive). The figure for `O=S(=O)(Oc1ccc(-c2cn3ccsc3n2)cc1)c1cccc(C(F)(F)F)c1` is 92.9% (inactive); for `O=C(c1ccc(-c2ccccc2)cc1)c1ccc([N+](=O)[O-])cc1` it is 108% (inactive); for `COc1ccc(C(=O)c2cc(OC)c(OC)c(OC)c2)cc1/C=C/C(=O)c1cc(OC)c(OC)c(OC)c1` it is 73% (inactive). The figure for `C#CCSc1nnnn1-c1ccccc1` is 22.3% (inactive); for `O=C(Nc1cccc2ccccc12)c1cc2ccccc2cc1O` it is -17.6% (active); for `Cc1ccc(N(CC(=O)Nc2ccc(S(=O)(=O)N3CCC(N4CCCC4)CC3)cc2)S(=O)(=O)c2ccc(Cl)cc2)cc1` it is -19.6% (active). The figure for `CC(=O)O[C@H]1CC[C@]2(C)[C@H]3CC=C4[C@@H]5CC(C)(C)CC[C@]5(C(=O)OCC(COC(=O)C(Cl)Cl)(COC(=O)C(Cl)Cl)NC(=O)C(Cl)Cl)CC[C@@]4(C)[C@]3(C)CC[C@H]2C1(C)C` is 58.7% (inactive). On to `CN1CCN(CCCOc2cccc3nc(Nc4ccc(F)c(F)c4)ccc23)CC1`, for which the growth is -67.3% (active). With `Nc1nc(Cl)c2c(C(F)(F)F)cn(CC3CCNCC3)c2n1`, the growth is 26.8% (inactive).

For the compound `COc1cc(/C=C/c2cc(O)c3cc(C(C)=O)c(=O)oc3c2)cc2c1O[C@]1(C)CC[C@@H](O)C(C)(C)[C@H]1C2`, the growth is 65% (inactive). The figure for `COc1ccc(OC)c(/C=C/c2nc(=S)n(-c3ccc(Cl)cc3)[nH]2)c1` is 38.8% (inactive); for `COc1ccc(NC(=S)Nc2ccccn2)cc1` it is 104% (inactive); for `COc1ccc([N+](=O)[O-])c(S(=O)(=O)c2ccc(Cl)cc2)n1` it is 52% (inactive). On to `O=S(=O)(O)CCl`, for which the growth is 108% (inactive). On to `Cc1ccc2oc(=O)cc(-c3nc4ccc([N+](=O)[O-])cc4[nH]3)c2c1`, for which the growth was 29% (inactive). Consider `COc1cc(-c2nn(-c3cccc(NC(=O)c4ccc(N5CCOCC5)c(C(F)(F)F)c4)c3)cc2-c2ccncc2)ccc1Cl`, for which the growth is -37.8% (active). For the compound `CCOc1ccc(-n2cc(-c3ccc(N(C)C)cc3)[n+]3c2CCCCC3)cc1`, the growth was -17.4% (active). For `COc1cc2cc(Oc3ccc(NC(=O)Nc4ccc(F)c(C(F)(F)F)c4)cc3)c(C)nc2cc1OCCN1CCCCC1` the value was 71.3% (inactive). As to `COC(=O)c1cc2c(=O)[nH]cc3c2c(n1)CCC3`, the growth was 97.7% (inactive). Regarding `C#CCOc1cccc(Nc2ncnc3c(NC(=O)CCl)cccc23)c1`, the growth was -66.7% (active). With `C=C1C(=O)O[C@H]2[C@H]1CC/C(COC(=O)c1cc3cc(OC)ccc3[nH]1)=C\CC[C@@]1(C)O[C@@H]21`, the growth is -76.3% (active). Regarding `OB(O)c1ccsc1-c1nc2ccc3[nH]ncc3c2c2c1CCCC2`, the growth was 8.64% (active). `CN(C)c1ccc2c(c1)/C(=N/O)c1ccccc1-2`: the growth was 76.9% (inactive).

As to `O=C(Nc1cccc([N+](=O)[O-])c1)c1ccc(Cl)c(Cl)c1`, the growth is 64.2% (inactive). For `O=C(O)COc1ccc(Cl)c(Cl)c1`, the growth was 99.5% (inactive). The figure for `N#Cc1c(-c2cccs2)cc(-c2cnccn2)nc1SCC(=O)NNC(=S)Nc1ccc(F)cc1` is 122% (inactive).
